These results are taken from PubChem BioAssay (NCI).

This is part of a sample that, as a whole, favours compounds with a hit. Of some 83,000 tested, about 20% had one in any assay.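 Assay: single dose, 48 h. Readout: percent growth (0 = no net growth; negative = cell death). Active: <10.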 A number with no mark means an inactive call. Active and inactive are the calls of the source.

Some test systems named below: SR leukemia; RPMI-8226 leukemia; OVCAR-8 ovarian; OVCAR-5 ovarian; OVCAR-4 ovarian; SK-OV-3 ovarian; IGROV1 ovarian; OVCAR-3 ovarian; HS 578T breast; NCI/ADR-RES ovarian.
What all share (assay): NCI-60 one-dose screen, 48 h (100 = growth as untreated, 0 = no growth, -100 = all killed)
Common to all, as to conditions: 10 µM unless noted

For the compound `COC1=CC(c2ccc[nH]2)=N/C1=C\c1[nH]c(C)c(C(=O)OC(C)C)c1C`, the growth in the experiment with SR leukemia is 11.8%; in the experiment on RPMI-8226 leukemia it was -34.6% (active); in the experiment on OVCAR-8 ovarian, 2.67% (active); with OVCAR-5 ovarian, -40.2% (active); in the experiment on OVCAR-4 ovarian it was -49.7% (active); with SK-OV-3 ovarian, 7.3% (active). Further, the growth was -41.5% (active) in the experiment with IGROV1 ovarian, -53.9% (active) in the experiment on OVCAR-3 ovarian, -32.8% (active) with HS 578T breast and -12.5% (active) in the experiment with NCI/ADR-RES ovarian.
With `CC(=O)c1c(C)nc2ccccc2c1/C=C/c1ccc(F)cc1`, the growth is 81.2% with SR leukemia; 66.5% with RPMI-8226 leukemia; 92.9% in the experiment on OVCAR-8 ovarian; 97.7% in the experiment with OVCAR-5 ovarian; 76.7% in the experiment with OVCAR-4 ovarian; 100% with SK-OV-3 ovarian. Besides, the growth in the experiment on IGROV1 ovarian is 85.1%; in the experiment on OVCAR-3 ovarian, 92.9%; in the experiment on HS 578T breast, 91.9%; in the experiment on NCI/ADR-RES ovarian, 67.6%.
In the case of `O=C(CSc1nnc(-c2cnccn2)n1-c1ccccc1)c1ccc(Cl)cc1`, the growth in the experiment on SR leukemia is 90.8%; with RPMI-8226 leukemia it was 92%; in the experiment with OVCAR-8 ovarian it was 100%; in the experiment with OVCAR-5 ovarian, 96.9%; in the experiment with OVCAR-4 ovarian it was 105%; in the experiment with SK-OV-3 ovarian it was 108%. The growth in the experiment with IGROV1 ovarian is 106%; in the experiment with OVCAR-3 ovarian it was 98.3%; in the experiment with HS 578T breast it was 104%; with NCI/ADR-RES ovarian, 104%.
As to `Cc1c(O)cc(-c2cnc(Nc3ccccc3)s2)c(O)c1C`, the growth with SR leukemia was 87.4%; in the experiment on RPMI-8226 leukemia it was 82.5%; in the experiment on OVCAR-8 ovarian, 94%; in the experiment with OVCAR-5 ovarian, 111%; in the experiment on OVCAR-4 ovarian, 84.8%; with SK-OV-3 ovarian, 94.5%. In addition, the growth in the experiment with IGROV1 ovarian was 79.2%; in the experiment with OVCAR-3 ovarian it was 102%; in the experiment on HS 578T breast it was 87.5%; with NCI/ADR-RES ovarian it was 96.5%.
On to `COc1cc(-c2cncn2-c2ccc(-c3nc4ccc(F)cc4s3)cc2)ccc1F`, for which the growth was 73% in the experiment on SR leukemia; 53.6% in the experiment with RPMI-8226 leukemia; 78.1% in the experiment with OVCAR-8 ovarian; 75.7% with OVCAR-5 ovarian; 85.6% in the experiment on OVCAR-4 ovarian; 106% in the experiment with SK-OV-3 ovarian. The growth with IGROV1 ovarian was 52.8%; with OVCAR-3 ovarian it was 97.5%; in the experiment on HS 578T breast, 97.4%; with NCI/ADR-RES ovarian, 80.3%.
Regarding `COc1cc2c(c(OC)c1OC)CCC(c1cccc(C(=O)Nc3ccc(C#N)cc3)c1)O2` (stereo not given), the growth in the experiment with SR leukemia is 16.9%; in the experiment with RPMI-8226 leukemia, 14.4%; with OVCAR-8 ovarian, 28.5%; with OVCAR-5 ovarian it was 79.3%; in the experiment with OVCAR-4 ovarian, 35.3%; in the experiment with SK-OV-3 ovarian, 73.2%. The growth with IGROV1 ovarian is 68.9%; in the experiment with OVCAR-3 ovarian, 65.6%; in the experiment with HS 578T breast, 72.3%; in the experiment on NCI/ADR-RES ovarian, 19%.
Regarding `O=C1NC2(Nc3ccccc31)C(=O)Nc1c(Cl)cc(Cl)cc12` (stereo not given), the growth in the experiment with SR leukemia was 93.2%; in the experiment with RPMI-8226 leukemia, 105%; with OVCAR-8 ovarian, 102%; with OVCAR-5 ovarian, 115%; in the experiment with OVCAR-4 ovarian it was 98.9%; in the experiment with SK-OV-3 ovarian it was 107%. The growth with IGROV1 ovarian is 91.5%; in the experiment on OVCAR-3 ovarian, 118%; with HS 578T breast it was 100%; in the experiment with NCI/ADR-RES ovarian it was 108%.
As to `NC(=O)c1ccc(-c2c3ccccc3cc3c2ccc2ccccc23)cc1`, the growth in the experiment with SR leukemia was 15.9%; with RPMI-8226 leukemia it was 49.7%; in the experiment with OVCAR-8 ovarian, 77.4%; with OVCAR-5 ovarian, 74.7%; in the experiment with OVCAR-4 ovarian, 80%; with SK-OV-3 ovarian, 69.5%. Further, the growth was 42.6% in the experiment with IGROV1 ovarian, 3.85% (active) in the experiment on OVCAR-3 ovarian, -12.4% (active) in the experiment on HS 578T breast and 16.6% in the experiment with NCI/ADR-RES ovarian.
As to `COc1cc(NS(=O)(=O)c2ccc(-c3cnc(C4CC4)o3)cc2)ccc1F`, the growth with SR leukemia is 19.6%; in the experiment with RPMI-8226 leukemia, 20.2%; in the experiment on OVCAR-8 ovarian, 28.6%; in the experiment with OVCAR-5 ovarian it was 36.7%; in the experiment on OVCAR-4 ovarian it was 38.6%; with SK-OV-3 ovarian it was 47.4%. Moreover, the growth was 24.6% in the experiment with IGROV1 ovarian, -15.4% (active) with OVCAR-3 ovarian, 8.89% (active) in the experiment with HS 578T breast and 15.3% in the experiment with NCI/ADR-RES ovarian.
For the compound `N#CC1=C(c2ccccc2)Nc2c(c(-c3ccc(Cl)cc3)nn2-c2ccccc2)C12C(=O)Nc1ccc(Cl)cc12` (stereo not given), the growth in the experiment with SR leukemia was 53.9%; in the experiment with RPMI-8226 leukemia, 47.4%; with OVCAR-8 ovarian it was 84%; in the experiment on OVCAR-5 ovarian, 82.6%; with OVCAR-4 ovarian, 87.8%; in the experiment on SK-OV-3 ovarian it was 90.8%. In addition, the growth in the experiment with IGROV1 ovarian was 57.1%; in the experiment with OVCAR-3 ovarian it was 88.1%; in the experiment with HS 578T breast, 62.2%; in the experiment with NCI/ADR-RES ovarian, 87.8%.
Turning to `NC(N)=NCCCCCNc1noc(Cc2c[nH]c3cc(Br)ccc23)n1`, the growth in the experiment on SR leukemia was 98.3%; with RPMI-8226 leukemia, 39.6%; in the experiment on OVCAR-8 ovarian, 64.6%; with OVCAR-5 ovarian, 85.4%; in the experiment on OVCAR-4 ovarian, 67.5%; in the experiment on SK-OV-3 ovarian it was 83.7%. For the same compound, the growth is 56.3% in the experiment with IGROV1 ovarian, 33.4% in the experiment with OVCAR-3 ovarian, 56.9% with HS 578T breast and 101% with NCI/ADR-RES ovarian.
Turning to `COC(=O)Nc1nc2ccc(S(=O)c3ccccc3)cc2[nH]1` (stereo not given), the growth was 23.4% in the experiment on SR leukemia; 75.6% in the experiment with RPMI-8226 leukemia; 80.3% with OVCAR-8 ovarian; 92.8% in the experiment on OVCAR-5 ovarian; 84.4% in the experiment on OVCAR-4 ovarian; 81.1% in the experiment on SK-OV-3 ovarian. Further, the growth in the experiment with IGROV1 ovarian was 67.8%; in the experiment with OVCAR-3 ovarian it was 57.9%; in the experiment with HS 578T breast, 62%; in the experiment with NCI/ADR-RES ovarian it was 53.3%.
`COc1ccc(-c2nc3cc(C(=O)NCc4ccccc4)ccc3n2C2CCCCC2)cc1`: the growth in the experiment with SR leukemia was 43.8%; in the experiment with RPMI-8226 leukemia, 69.2%; in the experiment with OVCAR-8 ovarian it was 93%; in the experiment with OVCAR-5 ovarian, 84.9%; in the experiment on OVCAR-4 ovarian, 80.4%; in the experiment with SK-OV-3 ovarian, 102%. The growth in the experiment on IGROV1 ovarian is 105%; in the experiment on OVCAR-3 ovarian, 85.8%; with HS 578T breast, 76.3%; in the experiment with NCI/ADR-RES ovarian, 88.5%.
